A selection follows.
aSyn 5UTR act: Activators via SNCA 5'UTR binding, MLPCN | 7.1% of 300,000 active | activity score, % (tested at 7.5 µM), hits read low | alpha-synuclein 5'UTR reporter, activators screen; in the data active means activity score below about -60%
* = called active by the depositor.

For CCOC(=O)C1=C(c2ccccc2)OC(N)=C(C#N)C1C(C)C (stereo not given) the results were aSyn 5UTR act -103*.
`c1ccc2c(c1)oc1c(Nc3ccc4c(c3)OCCO4)ncnc12` gave aSyn 5UTR act -142*.
`Cc1cccn2cc(COc3cccc([N+](=O)[O-])c3)nc12` gave aSyn 5UTR act -65*.
`Cc1ccc(NC(=O)CNCc2ccccc2Cl)cc1S(=O)(=O)N(C)C` gave aSyn 5UTR act -72*.
Screening Cc1ccc(NC(=O)Nc2ccc3c(c2)OCO3)c(Br)c1 returned aSyn 5UTR act -117*.
For c1coc(CNc2nc3ccccc3s2)c1 the results were aSyn 5UTR act -137*.
`O=C(Nc1ccc2c(c1)OCCO2)c1ccc(Cl)c([N+](=O)[O-])c1` gave aSyn 5UTR act -105*.
COc1ccccc1Nc1nc(NCCO)nc(N)c1[N+](=O)[O-] was read as aSyn 5UTR act 61.
For COc1cc(/C=N/NC(=O)c2cccc([N+](=O)[O-])c2)ccc1OCc1ccc(C)cc1 the results were aSyn 5UTR act -99*.
Screening Cc1cc(/C=C\c2ccccc2)nc2ccccc12 returned aSyn 5UTR act -216*.
O=c1cc(N2CCN(c3ccccc3Cl)CC2)[nH]c(=O)n1Cc1ccc(F)cc1 was read as aSyn 5UTR act -72*.
For CC1(C)CC(=O)C2=C(C1)Nc1ccccc1N=C2 the results were aSyn 5UTR act -163*.
COc1ccc(-c2cc(C(=O)N3CCN(c4ccccn4)CC3)c3ccccc3n2)cc1 was read as aSyn 5UTR act -140*.
Screening CCCc1cc(=O)n2[nH]c(-c3cccc(Br)c3)cc2n1 returned aSyn 5UTR act -181*.
Cc1occc1C(=O)Nc1cccc(C(=O)O)c1 was read as aSyn 5UTR act -85*.
CCCCC(=O)Nc1nc2ccc(C(=O)OC)cc2s1 was read as aSyn 5UTR act -114*.
CN(C)CCCN(C(=O)c1ccc2c(c1)OCCO2)c1nc2ccc(Cl)cc2s1 was read as aSyn 5UTR act -133*.
Screening O=C(CCCCCN1C(=O)c2cccc3cccc(c23)C1=O)NCc1cccnc1 returned aSyn 5UTR act 59.
Screening O=C(Nc1ccc(-c2nc3ncccc3o2)cc1)c1ccc([N+](=O)[O-])o1 returned aSyn 5UTR act 100.
For Fc1ccc(CSc2ccc(-c3ccco3)nn2)cc1 the results were aSyn 5UTR act -153*.
For CCCNC(=O)c1ccc2c(=O)c(O)c(-c3ccc(OC)cc3)[nH]c2c1 the results were aSyn 5UTR act 88.
For CN1CCN(Cc2cc(COCc3ccccc3)c3cccnc3c2O)CC1 the results were aSyn 5UTR act 99.
For Cc1ccc(NC(=O)NCc2cccn2C)cc1C the results were aSyn 5UTR act -124*.
`CCCc1cc(C(=O)Nc2ccc(F)cc2F)no1` gave aSyn 5UTR act -116*.
For COc1ccc(-c2noc(-c3ccc(Br)o3)n2)cc1OC the results were aSyn 5UTR act -97*.
`CC(C)(C)C(=O)Nc1nnc(SCc2cccc(F)c2)s1` gave aSyn 5UTR act -174*.
Cc1ccc2nc(-c3ccc(NC(=O)CN4C(=O)NC(C)(c5ccc(OC(F)F)cc5)C4=O)cc3)sc2c1 (stereo not given) was read as aSyn 5UTR act -136*.
`O=C(Nc1nc2ccccc2[nH]1)c1cccc(Cl)c1` gave aSyn 5UTR act -151*.
`O=C(CN1CCCCC1)Nc1nc(-c2ccccc2)cs1` gave aSyn 5UTR act -77*.
`O=[N+]([O-])c1ccccc1N/N=C/c1ccccc1` gave aSyn 5UTR act -231*.
For Fc1ccccc1-c1nc2ccccc2[nH]1 the results were aSyn 5UTR act -128*.
Screening CCCc1cc(=O)[nH]c(-n2[nH]c3c(c2=O)CCCC3)n1 returned aSyn 5UTR act 56.
Cc1ccc(NC(=O)c2cc3ccccc3cc2O)cc1 was read as aSyn 5UTR act -179*.
CC1CC(c2ccccc2)=Nc2ccccc2N1 (stereo not given) was read as aSyn 5UTR act -100*.
Screening O=C(NC1CCCc2ccccc21)c1n[nH]c(=O)c2ccccc12 (stereo not given) returned aSyn 5UTR act 88.
Cc1cc(CNC(=O)Cc2c(F)cccc2Cl)nn1C was read as aSyn 5UTR act -72*.
Screening CC(=C/c1ccccc1)/C=N/NC(=O)c1cccs1 returned aSyn 5UTR act -90*.
For Cc1nc(N)sc1-c1csc(N(C)c2ccc(O)cc2)n1 the results were aSyn 5UTR act -127*.
`COC(=O)c1cccc(NC(=O)Nc2ccc(Cl)c(Cl)c2)c1` gave aSyn 5UTR act -134*.
For CCOC(=O)Nc1ccc2c(COC(=O)c3ccccc3O)cc(=O)oc2c1 the results were aSyn 5UTR act -83*.
`N/C(=N\OC(=O)CCC1CCCC1)c1ccccn1` gave aSyn 5UTR act -133*.
`CC(=O)c1cccc(NC(=O)CSc2ccc(-c3ccccn3)nn2)c1` gave aSyn 5UTR act 69.
CCNC(=S)/N=C(\N)Nc1nc(C)c2cc(C)ccc2n1 was read as aSyn 5UTR act -207*.
For COc1ccc(CNC(=O)NC2CCCCC2)cc1 the results were aSyn 5UTR act -80*.
`COc1ccccc1NC(=O)/C=C\c1ccco1` gave aSyn 5UTR act -84*.
